{
  "source": "PubChem BioAssay (NCI)",
  "note": "Compounds without any hit were thinned out: in the full panel of roughly 83,000, 20% have a hit.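 48-hour exposure, single concentration, 96-well plates; percent growth endpoint where 0 means no net growth. Active: below 10.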 A number with no mark means an inactive call. Activity calls are given as the source filed them.",
  "data": [
    {"test_system": "KM12 colon", "assay": "NCI-60 one-dose screen, 48 h (100 = growth as untreated, 0 = no growth, -100 = all killed)", "conditions": "10 µM unless noted", "method": "Growth inhibition of the KM12 human tumor cell line is measured as a screen for anti-cancer activity. Cells are grown in 96 well plates and exposed to the test compound for 48 hours. Compounds are tested at a single concentration, which is 10^-5 M for most compounds. The reported endpoint is percent growth (GI% or GIPRCNT), where numbers from 0 - 100% represent growth inhibition, and numbers from -100% - 0 represent cell death. For example, a value of 40 represents 60% growth inhibition. A value of 0 means no net growth occurred over the course of the experiment. A value of -40 indicates 40% of cells at the beginning of the experiment died by the end of the experiment. A value of -100 means all cells are dead at the end of the experiment.\nNCI-60 Human Tumor Cell Lines Screen was performed using the standard one-dose NCI protocol, which is described in more detail at https://dtp.cancer.gov/discovery_development/nci-60/default.htm.\nCompounds with GIPRCNT values below 10 were considered active. Activity score was based on GIPRCNT using the following formula: […]\nScore is 0 for GIPRCNT values of 100 or above, 50 for GIPRCNT values of 0, and 100 for GIPRCNT values of -100.", "values": [
      {"smiles": "CC(C)n1nc(C#Cc2cccc(NC(=O)c3cccc(C(F)(F)F)c3)c2)c2c(N)ncnc21", "growth": "3.28% (active)"},
      {"smiles": "Clc1ccc(-c2nc(NCCc3ccccc3)nc3c(NCCc4ccccc4)cnn23)cc1", "growth": "70%"},
      {"smiles": "COc1cc(/C=C/C(=O)c2cccc(-n3cc(-c4ccccc4)[nH]c3=O)c2)cc(OC)c1OC", "growth": "-53.6% (active)"},
      {"smiles": "O=C(CCCCCCCn1cc(-c2cccnc2)nn1)Nc1ccccc1-c1ccccc1", "growth": "29.4%"},
      {"smiles": "O=C1N/C(=N/O)S/C1=C/c1cn(-c2ccccc2)nc1-c1ccccc1", "growth": "86.4%"},
      {"smiles": "COc1ccc(/C(C)=C(\\c2ccc(Cl)cc2)c2ccc(OCCN3CCCCCC3)cc2)cc1F", "growth": "23%"},
      {"smiles": "CCOC(=O)c1c(C)nc2c(c1N)/C(=C/c1cc(OC)c(OC)c(OC)c1)C(=O)N2c1ccc(OC)cc1", "growth": "43.7%"},
      {"smiles": "CCNCCNc1cc(-c2ccc(Cl)cc2)c(C#N)c2nc3ccccc3n12", "growth": "27.8%"},
      {"smiles": "O=C(/C=C/C12c3ccccc3C(c3ccccc31)C1C(=O)N(c3ccccc3)C(=O)C12)c1ccccc1", "note": "(stereo not given)", "growth": "-41.3% (active)"},
      {"smiles": "COc1cccc(-c2cnco2)c1OCc1c(C)c(COc2c(OC)cccc2-c2cnco2)c(C)c(COc2c(OC)cccc2-c2cnco2)c1C", "growth": "64.9%"},
      {"smiles": "COc1ccc(Cn2cnc3cc(C(=O)Nc4cccc5ccccc45)ccc32)c(OC)c1", "growth": "2.44% [30 µM] (active)"},
      {"smiles": "c1ccc([P+](CCCc2n(Cc3ccc4ccccc4c3)c3ccccc3[n+]2Cc2ccc3ccccc3c2)(c2ccccc2)c2ccccc2)cc1", "growth": "32.2%"},
      {"smiles": "Cc1csc(NC(=O)c2sc3nc(-c4cccs4)ccc3c2N)n1", "growth": "92.9%"},
      {"smiles": "CC(=O)C(C(C)=O)c1nc2sc3cc(Cl)ccc3n2c(=N)c1C#N", "growth": "82.4%"},
      {"smiles": "O=C1CSC(c2ccc(O)cc2)N1c1nnc(Cn2cnnc2)o1", "note": "(stereo not given)", "growth": "49.9%"},
      {"smiles": "Cc1ccc(C)c2c1C(=O)OC2=O", "growth": "109%"},
      {"smiles": "Cc1cc(=O)[nH]c(N/N=C/c2cc(Br)ccc2O)n1", "growth": "34.6%"},
      {"smiles": "COC1(CC[C@@H](C)COC2OC(CO)C(O)C(O)C2O)O[C@H]2C[C@H]3[C@@H]4CC=C5C[C@@H](OC6OC(CO)C(OC7OC(C)C(O)C(O)C7O)C(O)C6OC6OC(C)C(O)C(O)C6O)CC[C@]5(C)[C@H]4CC[C@]3(C)[C@H]2[C@@H]1C", "note": "(stereo not given in full)", "growth": "-82.2% (active)"},
      {"smiles": "CCCCCCCCCCCCCCCCCC1=NCCN1C(=O)OCCO", "growth": "21.4%"},
      {"smiles": "COc1ccc(-c2c(N)n[nH]c2-c2ccccc2O)cc1OC", "growth": "107%"},
      {"smiles": "CCc1c(C(=O)N[C@@H]2c3cc(Cl)ccc3CC[C@@H]2O)[nH]c(C)c1C(C)=O", "growth": "71.6%"},
      {"smiles": "O=C1CCC(N2C(=O)c3cccc(NCCCC4CCN(CCNC(=O)c5cc6c(o5)C(=O)c5ccccc5C6=O)CC4)c3C2=O)C(=O)N1", "note": "(stereo not given)", "growth": "-79.2% (active)"},
      {"smiles": "CCN(CC)CC(=O)Nc1cccc(C(=O)OC(C)C)c1", "growth": "105%"},
      {"smiles": "O=C1NCC(=O)N(Cc2ccco2)[C@H]1Cc1ccccc1", "growth": "103%"},
      {"smiles": "COc1cc2c(cc1OC)-c1ccc3cc4c(cc3c1N(CCCn1ccnc1)C2)OCO4", "growth": "76.1%"},
      {"smiles": "C[C@@H]1CC[C@@H]2[C@@H]1[C@H](OC(=O)c1ccc3ccccc3c1)[C@]1(C3CCCCC3)C[C@@H](OC(=O)CO)[C@@]2(C)O1", "growth": "54.2%"},
      {"smiles": "COc1ccc(C(=O)/C=C/c2cc3c(c(OC)c2)OCC(=O)N3)cc1", "growth": "14.7%"},
      {"smiles": "COC(=O)CCCNC(=O)C(=O)c1c(O)c(O)c(C(C)C)c2cc(C)c(-c3c(C)cc4c(C(C)C)c(O)c(O)c(C(=O)C(=O)NCCCC(=O)OC)c4c3O)c(O)c12", "growth": "8.55% (active)"},
      {"smiles": "O=C1C(Cl)C(c2ccccc2Cl)N1n1cnnc1", "note": "(stereo not given)", "growth": "96.9%"},
      {"smiles": "CC(=O)Nc1ccc2c(c1)Cc1c(F)cccc1-2", "growth": "91.5%"},
      {"smiles": "Cc1c(C(N)=O)sc2nc(C)n(/N=c3\\scc(-c4ccccc4)n3Cc3ccccc3)c(=O)c12", "growth": "13.6%"},
      {"smiles": "CCCCCCNC(=O)c1cc(NCc2cc(O)ccc2O)ccc1O", "growth": "69.1%"},
      {"smiles": "CCCCCCCCc1cc[n+](CC(=O)c2ccc(Br)cc2)cc1", "growth": "-56.8% (active)"},
      {"smiles": "NC(=O)CC1(O)C=C(Br)C(=O)C(Br)=C1", "growth": "109%"},
      {"smiles": "COc1cc2oc(-c3cccc(C(=O)Nc4ccc(C#N)cc4)c3)cc(=O)c2c(O)c1OC", "growth": "38.9%"},
      {"smiles": "CC1=NN(c2cccc(Cl)c2)C(=O)/C1=C\\c1cn(CC(O)CN2CCCCC2)c2ccccc12", "note": "(stereo not given)", "growth": "29.7%"},
      {"smiles": "CCn1nc(C#Cc2c(C)ccc3c(Nc4ccc(Cl)cc4)nccc23)c2c(N)ncnc21", "growth": "14.2%"},
      {"smiles": "COc1cc(C(=O)/C=C/c2c(-c3ccc(F)cc3)nc3ncccn23)cc(OC)c1OC", "growth": "22.3%"},
      {"smiles": "C(=C\\c1nc2ccccc2[nH]1)/c1nc2ccccc2[nH]1", "growth": "98.1%"},
      {"smiles": "CN1C[C@@H](c2ccc(Cl)cc2)[C@]2(NC(=S)N(c3ccccc3)C2=O)[C@@]12C(=O)NC1C=CC(Br)=C[C@H]12", "note": "(stereo not given in full)", "growth": "78.5%"}
    ]}
  ]
}
